Hits are enriched below; roughly 2.2% of the tested compounds scored in any of these assays.
FUS suppressor = suppressors of FUS proteinopathy in yeast; Potency, µM (doses to about 76.6 µM), actives largely listed as activators; 390,000 compounds, 0.24% hits; S. cerevisiae FUS-expressing, growth rescue, OD600, 24 h; note: nearly all actives have a fitted effect of over 55% in size
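Compound concentration series was pinned onto galactose-induced FUS-expressing yeast seeded at OD 0.005. Plates sat 24hr at 30C; absorbance at 600 nm gave growth. DMSO served as background control.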
Mito fusion act = inhibitors of mitochondrial division or activators of mitochondrial fusion | Potency, µM (highest dose often 46.1 µM), usual class: activators | S. cerevisiae fusion-defective mutant growth rescue, CellTiterGlo 48 h | 320,000 compounds, 0.23% hits | AID 485298; note: nearly all actives have a fitted effect of over 45% in size
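Compounds are tested for their ability to restore growth of mitochondrial fusion-defective yeast strains at non-permissive 37C in YPEG medium over 48 hours. Viability is quantified by luciferase luminescence.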
ERG-DNA inh = ERG Ets/DNA interaction inhibition. P11308. fluorescence polarization, His-ERG Ets domain / labelled DNA. Potency, µM (top dose mostly 76.9 µM), most hits filed as inhibitors. 370,000 compounds, 0.028% hits. AID 624246; active = well fitted inhibition curve with a large enough effect in the polarisation, with a control signal flat; inconclusive = small, poorly fitted or top-dose-only effect, or effect the other way, or a change in a side signal; inactive = no such curve, though single readings can be large or run the other way; the % refers to the polarisation;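 note: polarization taken with two DNA probes labelled with fluorescein and Texas red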
Target sequence (P11308 whole entry, looked up, the tested form may be a part): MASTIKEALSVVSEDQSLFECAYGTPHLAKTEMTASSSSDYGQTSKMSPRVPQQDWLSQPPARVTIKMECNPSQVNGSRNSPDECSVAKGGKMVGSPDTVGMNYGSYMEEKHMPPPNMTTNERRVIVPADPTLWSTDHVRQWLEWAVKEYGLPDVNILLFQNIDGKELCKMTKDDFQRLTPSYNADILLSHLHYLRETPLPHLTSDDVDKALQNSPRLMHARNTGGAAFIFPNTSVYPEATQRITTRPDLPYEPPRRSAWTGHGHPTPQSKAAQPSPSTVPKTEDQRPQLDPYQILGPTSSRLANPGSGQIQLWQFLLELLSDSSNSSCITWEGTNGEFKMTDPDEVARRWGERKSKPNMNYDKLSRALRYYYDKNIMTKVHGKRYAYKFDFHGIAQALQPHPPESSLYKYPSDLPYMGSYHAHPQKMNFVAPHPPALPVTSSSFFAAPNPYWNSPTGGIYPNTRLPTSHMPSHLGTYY
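His-tagged ERG Ets domain (1 uM in the protein solution; 300mM KCl, 50mM Tris-HCl, 1mM EDTA, 1mM DTT, pH 7.5) received compound, then a probe mix of 5 nM fluorescein-DNA and 100nM Texas-615-DNA. Fluorescence polarization was read for both dyes.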
Abeta yeast res = compounds reversing amyloid beta toxicity in yeast; Potency, µM (top dose mostly 46.1 µM), most hits filed as activators; AID 1347071; yeast expressing A-beta42, growth rescue, OD600, 48 h; response scale: 0% DMSO, 100% iron-clioquinol control; 410,000 compounds, 0.063% hits; note: nearly all actives have a fitted effect of over 55% in size
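Yeast growth medium received pinned compounds, then yeast cells expressing toxic A-beta were added; plates incubated at 30 C for 48 hr. Growth read as absorbance at 600 nm, normalized to DMSO and equimolar FeCl3 plus clioquinol controls.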
aSyn rescue = rescues yeast growth from alpha-synuclein toxicity; Yeast expressing alpha-synuclein, growth rescue, BacTiter-Glo, 24 h; Potency, µM (highest dose often 46.1 µM), actives largely listed as activators; 370,000 compounds, 0.14% hits; AID 652106; note: nearly all actives have a fitted effect of over 65% in size
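Screening used galactose-induced yeast with toxic alpha-synuclein levels, exposed to compound for 24 hr at 30 deg C. Cell growth, read with BacTiter-Glo luminescence, gave the measured signal.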
TDP-43 yeast inh = TDP-43 toxicity inhibition in yeast. TDP-43 expressing yeast growth rescue, BacTiter-Glo, 24 h. Potency, µM (doses to about 46.1 µM), usual class: activators. 410,000 compounds, 1.8% hits; note: nearly all actives have a fitted effect of over 50% in size
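Galactose-induced TDP-43 yeast, OD600=0.02, compound pinned; 24 hr, 30 deg C; BacTiter-Glo luminescence for growth. Inhibitors of TDP-43 toxicity read as activators.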
Numbers stand for hits; 0 = inactive; ? = inconclusive; - = not tested or not shown; [ ] = dose if it differs, or a comment. Unless noted, calls come from the whole dose curve; as a rule, active = well fitted curve in the direction sought with a large enough effect; inconclusive = small, poorly fitted or top-dose-only effect, or another doubt; inactive = no such curve, though single readings can be large; an effect the other way counts as inactive or inconclusive.

SMILES	FUS suppressor	Mito fusion act	ERG-DNA inh	Abeta yeast res	aSyn rescue	TDP-43 yeast inh
CCOCCc1nnc(NC(=O)C(=O)c2cc(C)n(-c3ccc(Cl)cc3)c2C)s1	?	-	0	0	-	0
O=C(/C(=C/c1ccc(Cl)cc1)c1nc2ccccc2[nH]1)c1cccs1	0	0	0	0	0	3.16µM
O=C(COc1ccc2ccc(=O)oc2c1)N1CCN(c2ccccc2)CC1	0	0	0	0	0	20µM
O=C(NCC1CCCO1)c1cccc2c1C(=O)c1ccc(N3CCC(Cc4ccccc4)CC3)cc1S2(=O)=O (configuration not stated)	10µM	-	0	0	0	0
Cn1cc(CN2CCC(C(=O)NC(c3ccc(F)cc3)c3ccc4ccccc4n3)CC2)c2ccccc21 (configuration not stated)	0	-	-	0	0	0
COCCCN1CCC2(CCC(c3ccccc3)CC2)C1=O (configuration not stated)	0	-	-	-	-	-
COC(=O)[C@]12C[C@H](CC(=O)N3CCOCC3)C(=O)N(CCC3=CCCCC3)C1=C[C@H](C(C)C)O[C@@H]2C1CC1	0	-	-	-	-	-
O=C(Nc1ccc(Nc2ccccc2)cc1)c1ccc(Br)o1	-	0	0	0	0	0
C(=NN=C1c2ccccc2-c2ccccc21)c1c[nH]c2ccccc12	-	-	0	0	0	13µM
COc1ccc(C(=O)CC2(O)C(=O)N(Cc3ccccc3Cl)c3ccccc32)cc1 (configuration not stated)	0	-	0	0	0	31.6µM
CC1(Cc2ccccc2Cl)C(=O)Nc2c(Cl)cccc21 (configuration not stated)	0	-	-	0	3.5µM	?
COCOCCn1cc(CN2CCS(=O)(=O)N(Cc3ccc(-c4ccc(OC)cc4)cc3)C(C)C2=O)nn1 (configuration not stated)	0	-	-	0	0	0
Fc1ccc(-c2nc3ccc(Cl)cn3c2Cc2ccccc2)cc1	0	-	-	0	0	35µM
COc1ccc(-c2nnc(-c3ccc(N(C)C)cc3)o2)cc1	?	0	0	0	0	0
Cc1ccc(Nc2nc(C)cc(C)n2)c(Br)c1	0	0	0	0	0	10µM
Cc1nn(C)c(C)c1NS(=O)(=O)c1ccc(Cl)s1	0	-	0	0	0	0
COc1ccc(C(O)c2nc(-c3cccc(C(F)(F)F)c3)cs2)cc1 (configuration not stated)	?	-	-	0	0	22µM
CS(=O)(=O)c1nc(-c2ccc(F)cc2)cc(C(F)(F)F)n1	0	0	0	0	0	0[0.397 µM]
COc1cccc(-c2csc(N3CCN(C(=O)Nc4ccccc4OC)CC3)n2)c1	0	0	0	0	0	0
COc1cc(S(=O)(=O)N2CCN(C(=O)c3ccco3)CC2)c(OC)cc1C	0	0	0	0	0	0
Nc1nc2ccc(O)cc2s1	-	0	0	0	0	0
COc1ccc(-n2c(C)cc(C3=NNC(=NC4CC4)SC3)c2C)cc1	16µM	0	0	0	0	0
CC(C)(C)OC(=O)NCCCCCc1nnc(SCc2cccc(F)c2)o1	0	0	0	0	0	25µM
c1cncc(-c2nnc(-c3cccs3)o2)c1	0	0	0	0	0	0
CCC(C)c1ccc(O)c(NC(=S)NC(=O)c2cccs2)c1 (configuration not stated)	0	-	-	?	13µM	?
SMILES	FUS suppressor	Mito fusion act	ERG-DNA inh	Abeta yeast res	aSyn rescue	TDP-43 yeast inh
CCOc1ccc2nc(NC(=O)C3=NN(c4ccccc4)C(=O)CC3)sc2c1	0	0	0	0	0	0
C=C(C)CSc1nc2sc(C)c(C)c2c(=O)n1C	0	-	-	-	-	-
COc1cc(Nc2nc(SCc3ccccc3Cl)nc3ccccc23)cc(OC)c1	?	-	0	0	-	20µM
COc1ccc([N+](=O)[O-])cc1NC(=O)CSCc1ccccc1C	-	0	0	0	0	12.6µM
Cc1ccc(-c2cc(C(=O)N3CCN(c4ccccc4O)CC3)c3ccccc3n2)cc1	0	0	0	0	0	0
Cc1ccc(S(=O)(=O)c2cc3c(=O)n4ccccc4nc3n(Cc3ccco3)c2=N)cc1	14.1µM	0	0	0	0	0

Assay outcomes (PubChem BioAssay)
